# Some of the results follow. Records with an inconclusive call do not appear. Activity calls are given as the source filed them. The call rests on the fitted dose curve; in most records, active means well fitted inhibition curve with a large enough effect; inconclusive means small, poorly fitted or top-dose-only effect; inactive means no such curve, though single readings can be large or run the other way.
# Molecular target: ATP-dependent DNA helicase Q1 (Homo sapiens) (UniProt P46063)
# Experiment: Confirmation qHTS Assay for Inhibitors of RecQ-Like Dna Helicase 1 (RECQ1); further: nearly all actives have a fitted effect of over 45% in size
# Conditions: RECQ1 helicase DNA unwinding, fluorescence
# Description: Survival of cells and the faithful propagation of the genome depend on elaborate mechanisms of detecting and repairing DNA damage. Treatment of advanced cancer relies on radiation therapy or chemotherapy, which kill cancer cells by causing extensive DNA damage. It is often found, that cancer cells develop resistance to therapy through enhanced activity of DNA repair functions; this has led to an increased interest in developing drugs that interfere with DNA repair, which could sensitize cancer cells to conventional therapy.
# This validation qHTS assay pertains to human RECQ1, which is important in resolving abnormal DNA structures formed during replication or homologous recombination. Shutting down the expression of RECQ1 leads to chromosomal instability and higher radiation sensitivity in cultured cells.
# The validation assay was a fluorescence quenching based kinetic qHTS for RECQ1 Helicase DNA unwinding. The activity was measured as ATP-dependent separation of a 20-bp DNA duplex extended by 30-nt single-stranded tails (forked duplex). The forked DNA substrate was tagged with rhodamine fluorophore (carboxytetramethyl rhodamine, TAMRA) and BHQ-2 (Black Hole Quencher 2) dark quencher. Strand separation results in an increase in the fluorescence of TAMRA (excitation 525 nm, emission 598 nm). […]
# Potency means the concentration at half of the fitted maximal effect.
# ATP-dependent DNA helicase Q1 (Homo sapiens), sequence (P46063 whole entry, looked up): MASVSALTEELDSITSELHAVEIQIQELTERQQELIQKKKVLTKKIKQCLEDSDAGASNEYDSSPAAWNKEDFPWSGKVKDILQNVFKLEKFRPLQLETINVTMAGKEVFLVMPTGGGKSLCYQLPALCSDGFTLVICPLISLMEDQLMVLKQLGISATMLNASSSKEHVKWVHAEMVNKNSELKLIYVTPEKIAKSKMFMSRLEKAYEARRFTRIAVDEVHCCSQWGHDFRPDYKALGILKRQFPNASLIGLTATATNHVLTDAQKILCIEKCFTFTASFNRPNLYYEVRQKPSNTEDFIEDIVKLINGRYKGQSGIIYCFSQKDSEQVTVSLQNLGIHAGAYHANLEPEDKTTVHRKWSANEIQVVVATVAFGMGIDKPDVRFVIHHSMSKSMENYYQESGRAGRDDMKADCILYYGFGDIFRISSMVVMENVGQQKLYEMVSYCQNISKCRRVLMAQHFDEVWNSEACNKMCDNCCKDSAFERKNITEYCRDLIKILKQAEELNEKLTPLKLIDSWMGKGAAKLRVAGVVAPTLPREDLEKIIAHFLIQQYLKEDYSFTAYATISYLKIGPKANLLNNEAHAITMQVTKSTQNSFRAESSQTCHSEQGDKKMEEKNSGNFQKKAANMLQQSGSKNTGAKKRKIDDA
smiles,measurement,value
O=C(O)c1cc[c]([Sb](=[O])([OH])[OH])cc1[N+](=O)[O-],Potency,913 nM (active)
